Tests used:
Assay in all cases: PBM binding z-score (relative to random genomic background probes); higher = stronger binding; sequences stand for … in GC…GCGATTGACAGCGTAGAATGAAGG
[1] = tested on: FXR:RXRa (NR concentration 270 nM, RXRa partner concentration 90 nM)
In short: (§1)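 Custom Agilent 4×180K protein-binding microarrays carried double-stranded probes, each with a 34-nt variable region. These regions held direct-repeat seeds, single-nucleotide variants, half-site ablations and random human genomic background sequences. Ligand-free nuclear receptor dimers were incubated on the arrays for 1 h, antibodies against each partner (one per run) detected binding, and scanned fluorescence was regression-normalized. Binding z-scores take the random background probes as reference.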

[2] = tested on: LXRa:RXRa (NR concentration 270 nM, RXRa partner concentration 90 nM)
In short: as §1

[3] = tested on: LXRa homodimer (NR concentration 270 nM)
In short: as §1

[4] = tested on: LXRb:RXRa (NR concentration 270 nM, RXRa partner concentration 90 nM)
In short: as §1

[5] = tested on: LXRb homodimer (NR concentration 270 nM)
In short: as §1

[6] = tested on: PPARa:RXRa (NR concentration 270 nM, RXRa partner concentration 90 nM)
In short: as §1

[7] = tested on: PPARg:RXRa (NR concentration 180 nM, RXRa partner concentration 90 nM)
In short: as §1

[8] = tested on: PPARg:RXRa 270nM:90nM, anti-RXR (NR concentration 270 nM, RXRa partner concentration 90 nM)
In short: as §1

[9] = tested on: PPARg:RXRa 30nM:10nM, anti-RXR (NR concentration 30 nM, RXRa partner concentration 10 nM)
In short: as §1

[10] = tested on: PPARg:RXRa 90nM:30nM, anti-RXR (NR concentration 90 nM, RXRa partner concentration 30 nM)
In short: as §1

TCGAGTAGGTTACCAATGTGGCATTCAGCTTTCT
PBM binding z-score [1]: 0.261 | PBM binding z-score [2]: 1.41 | PBM binding z-score [3]: -0.667 | PBM binding z-score [4]: 0.671 | PBM binding z-score [5]: 0.104 | PBM binding z-score [6]: 0.803 | PBM binding z-score [7]: 0.268 | PBM binding z-score [8]: 1.09 | PBM binding z-score [9]: 0.936 | PBM binding z-score [10]: 1.08

ATACCAAGGTGATCCTGAGGTCGTTGATACTAAC
PBM binding z-score [1]: 2.37 | PBM binding z-score [2]: 2.1 | PBM binding z-score [3]: 0.935 | PBM binding z-score [4]: 1.98 | PBM binding z-score [5]: 0.354 | PBM binding z-score [6]: 2.1 | PBM binding z-score [7]: 0.744 | PBM binding z-score [8]: 0.547 | PBM binding z-score [9]: 0.147 | PBM binding z-score [10]: 0.197

GATACAGTGTCAAGGCCAGAGTACGCGTATTGAT
PBM binding z-score [1]: -0.101 | PBM binding z-score [2]: -0.189 | PBM binding z-score [3]: -0.775 | PBM binding z-score [4]: -0.147 | PBM binding z-score [5]: -0.421 | PBM binding z-score [6]: 0.43 | PBM binding z-score [7]: 0.593 | PBM binding z-score [8]: 0.129 | PBM binding z-score [9]: -0.172 | PBM binding z-score [10]: -0.0433

TCTAGTTGGTCACGGAGGTCTCACACGACGGGTA
PBM binding z-score [1]: 0.555 | PBM binding z-score [2]: 0.613 | PBM binding z-score [3]: 0.0269 | PBM binding z-score [4]: 0.437 | PBM binding z-score [5]: -0.332 | PBM binding z-score [6]: 1.16 | PBM binding z-score [7]: 0.78 | PBM binding z-score [8]: 1.99 | PBM binding z-score [9]: 2.94 | PBM binding z-score [10]: 2.55

TGAATGAGGTCATAAGATCAGGGAACGTTGCAAA
PBM binding z-score [1]: 7.31 | PBM binding z-score [2]: 5.47 | PBM binding z-score [3]: 0.779 | PBM binding z-score [4]: 4.4 | PBM binding z-score [5]: 1.39 | PBM binding z-score [6]: 5.96 | PBM binding z-score [7]: 6.96 | PBM binding z-score [8]: 6.58 | PBM binding z-score [9]: 4.09 | PBM binding z-score [10]: 6.04

CGAACTAGGTCATTGACAGGACAGTGAGTAGTAA
PBM binding z-score [1]: 4.28 | PBM binding z-score [2]: 3.06 | PBM binding z-score [3]: 0.194 | PBM binding z-score [4]: 1.92 | PBM binding z-score [5]: -0.291 | PBM binding z-score [6]: 4.8 | PBM binding z-score [7]: 7.21 | PBM binding z-score [8]: 6.03 | PBM binding z-score [9]: 3.7 | PBM binding z-score [10]: 5.57

TCTATTAGTTGTAGGGCAACCGACGAGTCCGTTT
PBM binding z-score [1]: 0.532 | PBM binding z-score [2]: 0.422 | PBM binding z-score [3]: 0.481 | PBM binding z-score [4]: 0.268 | PBM binding z-score [5]: 0.355 | PBM binding z-score [6]: 1.1 | PBM binding z-score [7]: 0.164 | PBM binding z-score [8]: 1.78 | PBM binding z-score [9]: 3.28 | PBM binding z-score [10]: 2.49

CAAACTATGTCACAGAGGTCAAAGTCCGTGCGTA
PBM binding z-score [1]: 5.6 | PBM binding z-score [2]: 5.73 | PBM binding z-score [3]: 5.85 | PBM binding z-score [4]: 5.11 | PBM binding z-score [5]: 2.14 | PBM binding z-score [6]: 5.51 | PBM binding z-score [7]: 6.2 | PBM binding z-score [8]: 6.01 | PBM binding z-score [9]: 3.36 | PBM binding z-score [10]: 5.69

CCGACTGGGGCAGAAAGGCTACCATACCATCCGG
PBM binding z-score [1]: -0.561 | PBM binding z-score [2]: -0.818 | PBM binding z-score [3]: -0.431 | PBM binding z-score [4]: -0.869 | PBM binding z-score [5]: -1.41 | PBM binding z-score [6]: -0.338 | PBM binding z-score [7]: 0.703 | PBM binding z-score [8]: -0.0777 | PBM binding z-score [9]: -0.705 | PBM binding z-score [10]: -0.612

ATCTCTAGGTAACCATGTTCAGTGAATGCCGAAC
PBM binding z-score [1]: 0.171 | PBM binding z-score [2]: 0.321 | PBM binding z-score [3]: 0.00917 | PBM binding z-score [4]: 0.435 | PBM binding z-score [5]: 0.529 | PBM binding z-score [6]: 0.518 | PBM binding z-score [7]: 0.664 | PBM binding z-score [8]: 0.662 | PBM binding z-score [9]: 0.044 | PBM binding z-score [10]: 0.484

GCTGCTAGGACAGGTTGGTCAGCTAACGGGTACG
PBM binding z-score [1]: -0.662 | PBM binding z-score [2]: -0.909 | PBM binding z-score [3]: -0.343 | PBM binding z-score [4]: -0.926 | PBM binding z-score [5]: -0.654 | PBM binding z-score [6]: -0.661 | PBM binding z-score [7]: 0.0442 | PBM binding z-score [8]: -0.697 | PBM binding z-score [9]: -1.16 | PBM binding z-score [10]: -0.722

ACAGACAGGTGATGAAGGCAACTCAGGCTATCAT
PBM binding z-score [1]: -0.379 | PBM binding z-score [2]: -0.449 | PBM binding z-score [3]: -0.41 | PBM binding z-score [4]: -0.706 | PBM binding z-score [5]: -0.333 | PBM binding z-score [6]: -0.357 | PBM binding z-score [7]: 0.764 | PBM binding z-score [8]: -0.331 | PBM binding z-score [9]: -0.116 | PBM binding z-score [10]: -0.446

GATACAGGGTCAGCTAGATGCCAGAGTATGGAAA
PBM binding z-score [1]: 5.08 | PBM binding z-score [2]: 2.66 | PBM binding z-score [3]: -0.125 | PBM binding z-score [4]: 2.53 | PBM binding z-score [5]: -0.514 | PBM binding z-score [6]: 4.79 | PBM binding z-score [7]: 4.08 | PBM binding z-score [8]: 3.48 | PBM binding z-score [9]: 0.884 | PBM binding z-score [10]: 2.4

ATACCAAGGCGATCGTGAGGTCGTTGATACTAAC
PBM binding z-score [1]: 0.659 | PBM binding z-score [2]: 0.195 | PBM binding z-score [3]: 0.46 | PBM binding z-score [4]: 0.571 | PBM binding z-score [5]: -0.375 | PBM binding z-score [6]: 0.703 | PBM binding z-score [7]: 0.16 | PBM binding z-score [8]: -0.337 | PBM binding z-score [9]: -0.383 | PBM binding z-score [10]: -0.191

TTACCAAGGTGAAGGTTGTTGATCCCTCTGTAGA
PBM binding z-score [1]: 0.965 | PBM binding z-score [2]: 0.801 | PBM binding z-score [3]: -0.298 | PBM binding z-score [4]: 0.622 | PBM binding z-score [5]: -0.706 | PBM binding z-score [6]: 1.61 | PBM binding z-score [7]: 1.21 | PBM binding z-score [8]: 2.25 | PBM binding z-score [9]: 1.07 | PBM binding z-score [10]: 1.96

CGAACGAGGGCATGAGTTGATAGTAAATGCCGAT
PBM binding z-score [1]: 0.719 | PBM binding z-score [2]: 0.489 | PBM binding z-score [3]: -0.433 | PBM binding z-score [4]: 0.273 | PBM binding z-score [5]: -0.709 | PBM binding z-score [6]: 1.27 | PBM binding z-score [7]: 1.45 | PBM binding z-score [8]: 1.26 | PBM binding z-score [9]: 0.122 | PBM binding z-score [10]: 0.578

ATCGAAAGGACGAGGTGAGTATAGAGAAAGGGAA
PBM binding z-score [1]: 0.588 | PBM binding z-score [2]: 0.168 | PBM binding z-score [3]: -0.177 | PBM binding z-score [4]: -0.191 | PBM binding z-score [5]: -0.00522 | PBM binding z-score [6]: 0.0333 | PBM binding z-score [7]: 0.589 | PBM binding z-score [8]: -0.152 | PBM binding z-score [9]: 0.508 | PBM binding z-score [10]: 0.313

CCTACTGGGCCATTCAGAGGTCATTTATCATATG
PBM binding z-score [1]: 2.65 | PBM binding z-score [2]: 4.36 | PBM binding z-score [3]: 8.31 | PBM binding z-score [4]: 4.14 | PBM binding z-score [5]: 1.15 | PBM binding z-score [6]: 3.75 | PBM binding z-score [7]: 2.29 | PBM binding z-score [8]: 2.85 | PBM binding z-score [9]: 0.841 | PBM binding z-score [10]: 1.78

CCGACTGGGGCAAGGTTACCATAACGCACAGCCA
PBM binding z-score [1]: 0.287 | PBM binding z-score [2]: 0.668 | PBM binding z-score [3]: -0.166 | PBM binding z-score [4]: 0.835 | PBM binding z-score [5]: -1.25 | PBM binding z-score [6]: 2.12 | PBM binding z-score [7]: 2.78 | PBM binding z-score [8]: 3.43 | PBM binding z-score [9]: 1.23 | PBM binding z-score [10]: 2.86

TCTCGGAGGACACGAAAGGTCAGAGGTCGACATC
PBM binding z-score [1]: 3.84 | PBM binding z-score [2]: 4.45 | PBM binding z-score [3]: 3.58 | PBM binding z-score [4]: 4.14 | PBM binding z-score [5]: 0.107 | PBM binding z-score [6]: 4.5 | PBM binding z-score [7]: 3.27 | PBM binding z-score [8]: 4.29 | PBM binding z-score [9]: 3.24 | PBM binding z-score [10]: 3.74

AGAATGAGGTTATACGTAGATCAGGGACGAAAGT
PBM binding z-score [1]: 2.37 | PBM binding z-score [2]: 1.79 | PBM binding z-score [3]: 0.0917 | PBM binding z-score [4]: 1.55 | PBM binding z-score [5]: -0.0358 | PBM binding z-score [6]: 3.23 | PBM binding z-score [7]: 1.83 | PBM binding z-score [8]: 2 | PBM binding z-score [9]: 0.651 | PBM binding z-score [10]: 1.6

CCAGACAGGTGAACGGTAACTCAGTCTGGTACGC
PBM binding z-score [1]: -0.375 | PBM binding z-score [2]: -0.082 | PBM binding z-score [3]: -0.28 | PBM binding z-score [4]: -0.0922 | PBM binding z-score [5]: -0.29 | PBM binding z-score [6]: 0.511 | PBM binding z-score [7]: 0.882 | PBM binding z-score [8]: 0.577 | PBM binding z-score [9]: -0.465 | PBM binding z-score [10]: 0.132

ACTTGCAGGCCAAGTTTGGGTCACTCAAACAAAG
PBM binding z-score [1]: 0.638 | PBM binding z-score [2]: 0.231 | PBM binding z-score [3]: -0.189 | PBM binding z-score [4]: 1.11 | PBM binding z-score [5]: -0.0882 | PBM binding z-score [6]: 1.87 | PBM binding z-score [7]: 0.148 | PBM binding z-score [8]: 0.667 | PBM binding z-score [9]: -0.561 | PBM binding z-score [10]: 0.0704

TCTGCTAGGTCAACCATGGTCAGCTAATCTGCTA
PBM binding z-score [1]: 4.32 | PBM binding z-score [2]: 3.21 | PBM binding z-score [3]: -0.0391 | PBM binding z-score [4]: 2.21 | PBM binding z-score [5]: 0.102 | PBM binding z-score [6]: 3.52 | PBM binding z-score [7]: 2.98 | PBM binding z-score [8]: 3.44 | PBM binding z-score [9]: 2.15 | PBM binding z-score [10]: 2.95

— the supplement of paper PMC6555819
